Rows were chosen to be rich in hits. Some 4.2% of all compounds tested hit in one or more screens of this group.
ssDAF12 agonist – activates DAF-12 receptor from parasite S. stercoralis; HEK293 ssDAF-12/GRIP1 lit1-tk-luc reporter, luminescence; % of 3 µM dafachronic acid response; activation, % at 6.8 µM; hit rate 1% among 370,000;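 active = activation above the mean over all tested compounds plus 3 SD, cut at about 0.9% in these data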;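 also: 0% = DMSO-only wells and 100% = 3 µM delta7-dafachronic acid wells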
hgDAF12 agonist – hgDAF-12 agonism, primary luciferase screen; HEK293 GAL4-hgDAF12 UAS-luciferase reporter, agonist luminescence; normalized to butyrate control; activation, % at 6.8 µM; hit rate 1.8% among 370,000;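 active = activation above a cutoff set at the mean of all screened compounds plus 3 SD, cut at about 10% in these data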;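 also: 0% = DMSO wells and 100% = sodium butyrate wells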
DAX1 StAR inh – inhibitors of DAX1 repression of SF-1 activated StAR promoter | hit rate 1.1% among 370,000 | HEK293T StAR-luciferase reporter, SF-1/DAX-1 repression relief | inhibition, % at 6.8 µM;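 active = inhibition above the mean over all tested compounds plus 3 SD, cut at about 3.6% in these data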;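 also: 0% = DAX-1 cells with DMSO and 100% = cells lacking DAX-1 with DMSO; higher inhibition means more luminescence from relief of DAX-1 repression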
hcDAF-12 act – H. contortus DAF-12 activation, primary screen; hit rate 1.4% among 370,000; HEK293 hcDAF-12 lit1-tk-luc reporter, luminescence; 0% DMSO, 100% Δ7-dafachronic acid; activation, % at 6.8 µM;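 active = activation above the mean of all tested compounds plus 3 SD, cut at about 5.5% in these data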;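 also: 100% = response to 3 µM Δ7-dafachronic acid high control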
SMARCA2 activ – activators of SMARCA2 function; MG213 cells, MMTV-luciferase reporter, dexamethasone, overnight; activation, % at 9.1 µM; hit rate 1% among 370,000; AID 652017; in the data active = activation above about 7.8%;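 also: 0% = vehicle wells and 100% = reference activator wells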
Active calls of the source: *.

Screening COc1ccccc1C(=O)Nc1nc2cc3c(cc2s1)OCO3 returned ssDAF12 agonist 0.1, hgDAF12 agonist 12.3*, DAX1 StAR inh 1.5, hcDAF-12 act 4.2 and SMARCA2 activ 3.8.
For COC(=O)N/N=C(\CCC(=O)O)c1cccs1 the results were ssDAF12 agonist -1.3, hgDAF12 agonist 2.6, DAX1 StAR inh 0.3, hcDAF-12 act -1.1 and SMARCA2 activ -1.6.
`COc1ccc(OC)c(CN2C(=O)c3ccnn3CC2(C)c2nnnn2C2CCCC2)c1` (stereo not drawn) gave ssDAF12 agonist -0.5, hgDAF12 agonist -0.4, DAX1 StAR inh 0.6, hcDAF-12 act -0.7 and SMARCA2 activ -0.8.
`Cc1nc(C)c(-c2csc(Nc3ccccn3)n2)s1` gave ssDAF12 agonist 0.3, hgDAF12 agonist 6.1, DAX1 StAR inh 0.2, hcDAF-12 act 3.9 and SMARCA2 activ -1.2.
Screening CCCCN(CCCC)CCCNC(=O)Cn1cc(C)c(=O)[nH]c1=O returned ssDAF12 agonist -0.7, hgDAF12 agonist 1.6, DAX1 StAR inh 1.0, hcDAF-12 act -1.1 and SMARCA2 activ -4.5.
Cc1cc(OCc2cc(C(=O)N(C)C(C)c3ccccn3)no2)cc(C)c1Cl (stereo not drawn) was read as ssDAF12 agonist 0.0, hgDAF12 agonist 12.1*, DAX1 StAR inh 1.2, hcDAF-12 act 2.8 and SMARCA2 activ 0.1.
`O=[N+]([O-])c1cccc(-c2cc3ccccc3[nH]2)c1` gave ssDAF12 agonist -1.1, hgDAF12 agonist 2.9, DAX1 StAR inh -0.8, hcDAF-12 act 2.2 and SMARCA2 activ 2.0.
`CCc1cccc(C)c1NC(=O)CSc1n[nH]c(N)n1` gave ssDAF12 agonist -0.7, hgDAF12 agonist 1.9, DAX1 StAR inh 4.2*, hcDAF-12 act 0.9 and SMARCA2 activ -4.0.
O=C(CCN1CCOCC1)c1ccc2c(c1)OCCO2 was read as ssDAF12 agonist -1.4, hgDAF12 agonist 0.9, DAX1 StAR inh -0.6, hcDAF-12 act -2.1 and SMARCA2 activ -1.6.
`COC(=O)C1=C(C)N(Cc2ccccc2)C(=S)NC1c1ccc(Cl)cc1` (stereo not drawn) gave ssDAF12 agonist -0.8, hgDAF12 agonist -2.3, DAX1 StAR inh -0.1, hcDAF-12 act 1.3 and SMARCA2 activ -1.6.
Screening COc1ccccc1NC(=O)c1sc2nc3n(c(=O)c2c1C)CCC3 returned ssDAF12 agonist -1.2, hgDAF12 agonist 3.8, DAX1 StAR inh 0.5, hcDAF-12 act 0.1 and SMARCA2 activ -2.2.
`Cc1ccccc1C1C(C#N)=C(N)N(N(C)C)C2=C1C(=O)CC(C)(C)C2` (stereo not drawn) gave ssDAF12 agonist -0.9, hgDAF12 agonist -2.1, DAX1 StAR inh -0.4, hcDAF-12 act -2.1 and SMARCA2 activ -1.9.
CC(=O)c1c(C)[nH]c(C(=O)CN2C(=O)NC3(CCCCC3)C2=O)c1C was read as ssDAF12 agonist -0.9, hgDAF12 agonist 0.1, DAX1 StAR inh 4.1*, hcDAF-12 act -1.8 and SMARCA2 activ 0.3.
For Cn1c(O)c(N=Nc2ccc(F)cc2)c2ccccc21 the results were ssDAF12 agonist 0.1, hgDAF12 agonist 1.8, DAX1 StAR inh 0.1, hcDAF-12 act 5.6* and SMARCA2 activ -2.0.
For COCCCNCCOCCOc1ccc(C)cc1Br the results were ssDAF12 agonist -0.5, hgDAF12 agonist 0.1, DAX1 StAR inh -0.3, hcDAF-12 act 5.7* and SMARCA2 activ 6.4.
`CNC(=S)N=Nc1c(O)[nH]c2ccccc12` gave ssDAF12 agonist -1.0, hgDAF12 agonist 0.0, DAX1 StAR inh -0.7, hcDAF-12 act 5.6* and SMARCA2 activ -1.6.
NNc1ncnc2sc3c(c12)CCC3 was read as ssDAF12 agonist 0.7, hgDAF12 agonist 11.6*, DAX1 StAR inh 1.3, hcDAF-12 act 3.9 and SMARCA2 activ 0.7.
Screening COc1ccc(-c2nc(Cn3c(SCc4ccc(C)cc4)nc4ccncc43)c(C)o2)cc1OC returned ssDAF12 agonist -1.2, hgDAF12 agonist 11.5*, DAX1 StAR inh 0.5, hcDAF-12 act 3.0 and SMARCA2 activ 1.4.
